What all share (assay): NCI-60 one-dose screen, 48 h (100 = growth as untreated, 0 = no growth, -100 = all killed)
What all share (settings): 10 µM unless noted

The test system of experiment [1] is SR leukemia.
The test system of experiment [2] is OVCAR-8 ovarian.
The subject of experiment [3] is OVCAR-5 ovarian.
Experiment [4] concerns OVCAR-4 ovarian.
Experiment [5] has as its system SK-OV-3 ovarian.
Experiment [6] deals with OVCAR-3 ovarian.
Experiment [7] concerns HS 578T breast.
Experiment [8] relates to NCI/ADR-RES ovarian.
In experiment [9] the test system is T-47D breast.
For experiment [10], the system named is BT-549 breast.
Experiment [11] has as its system MDA-MB-435 melanoma.
In experiment [12] the test system is SW-620 colon.
Experiment [13] relates to MCF7 breast.
For experiment [14], the system named is HCT-116 colon.
For experiment [15], the system named is HCC-2998 colon.
Experiment [16] relates to KM12 colon.
Experiment [17] concerns IGROV1 ovarian.

The panel holds about 83,000 compounds, 20% with a hit somewhere; the sample as a whole holds those more often.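 Each cell line was grown in a 96-well plate and treated with one concentration of compound for 48 hours. Values below 10 were considered active.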 A number with no mark means an inactive call. Active and inactive are the calls of the source.

As for `CN1C(=O)CNC(=O)[C@H](NC(=O)c2nc3ccccc3cc2O)CSSC[C@H]1C(=O)NCCCc1nc2ccccc2cc1O`, the growth in experiment [1] was -46.3% (active); in experiment [2], 86.2%; in experiment [3] it was 121%; in [4], 96%; in [5] it was 113%; in experiment [6], 9.86% (active). Moreover, the growth in experiment [7] was 90.7%; in experiment [8], 102%; in experiment [9], 78%; in experiment [10], 75.8%; in experiment [11], 44%; in experiment [12], 48.2%. The growth in [13] is 55.1%; in experiment [14], 70%; in [15], 74.7%; in experiment [16], 27%.
As to `CCOC(=O)C1=C(N)Oc2c(sc3c(C)cccc23)C1c1ccc(Cl)cc1` (centres undefined), the growth is 17.5% in experiment [1]; 36.8% in experiment [2]; 41.6% in [3]; 56.6% in experiment [4]; 54.7% in experiment [5]; 22.6% in experiment [17]. Further, the growth in [6] is 0.78% (active); in experiment [7] it was 18.9%; in [8], 24.6%; in experiment [9] it was 17.6%; in [10], 65.7%; in [12], 23.7%. Further, the growth is 8.74% (active) in experiment [13], 23.9% in experiment [14], 49.3% in experiment [15] and 15.3% in experiment [16].
For `CCOC(=O)C1=C(N)Oc2c(sc3c(C)cccc23)C1c1ccc(OC)cc1` (centres undefined), the growth is 29.1% in experiment [1]; 46.6% in experiment [2]; 75.9% in experiment [3]; 65.5% in experiment [4]; 57.7% in experiment [5]; 27.9% in experiment [17]. In addition, the growth in experiment [6] was 11%; in experiment [7] it was 30%; in [8] it was 30.8%; in experiment [9] it was 26%; in experiment [10], 49.6%; in experiment [12], 20.3%. Moreover, the growth is 7.65% (active) in experiment [13], 18.4% in experiment [14], 74.4% in experiment [15] and 27.4% in experiment [16].
Take `O=[N+]([O-])c1ccccc1NCSc1ccc(Cl)cc1`: the growth in [1] is 65%; in experiment [2] it was 95.5%; in experiment [3], 114%; in [4], 108%; in experiment [5] it was 109%; in [17] it was 123%. Also, the growth was 109% in experiment [6]; 99.7% in experiment [7]; 93.3% in [9]; 69.2% in experiment [10]; 93.8% in [11]; 101% in [12]. Further, the growth in experiment [13] is 91.9%; in [14], 83.8%; in [15], 84.3%; in experiment [16], 79.2%.
As to `CCc1cccc2c3c(sc12)C(c1ccc(Cl)cc1)C(C#N)=C(N)O3` (centres undefined), the growth is 13.6% in experiment [1]; 29.4% in experiment [2]; 24.6% in experiment [3]; 75.2% in experiment [4]; 58.3% in experiment [5]; 30.2% in [17]. The growth was 2.19% (active) in experiment [6]; 4.92% (active) in [7]; 19.2% in experiment [8]; 27.8% in [9]; 50.8% in experiment [10]; 33.4% in [12]. In addition, the growth in experiment [13] was 10.3%; in [14] it was 17.9%; in experiment [15], 17.5%; in experiment [16], 18.5%.
`COc1cccc(-c2nc(-c3ccc(NC(=O)c4ccccc4)cc3)[nH]c2-c2ccnc(Br)c2)c1`: the growth was -2.71% (active) in [1]; 34% in experiment [2]; 47.9% in experiment [3]; 38.4% in experiment [4]; 6.72% (active) in experiment [5]; 55.1% in [17]. Also, the growth in experiment [6] is 40%; in experiment [7] it was -25.8% (active); in [8], 35.5%; in experiment [9] it was 14.7%; in experiment [10] it was 47.1%; in experiment [12], 30.8%. The growth was 14.7% in [13], 30.7% in experiment [14], 31.1% in [15] and 20% in [16].
Regarding `N#CC1=C(N)Oc2c(sc3c(Br)cccc23)C1c1ccc([N+](=O)[O-])cc1` (centres undefined), the growth in experiment [1] was -8.87% (active); in [2], 25.3%; in [3], 31.1%; in experiment [4], 39.8%; in [5], 34%; in experiment [6] it was 3.67% (active). The growth in [7] is 10.8%; in [8] it was -26.9% (active); in experiment [9], 64.9%; in experiment [10], 28.8%; in experiment [11], -58.4% (active); in [12], 18.1%. Further, the growth was 10.2% in experiment [13], 8.77% (active) in experiment [14], 10.2% in experiment [15] and 8.9% (active) in [16].
As for `NCCNc1nc2ccccc2c2c(=O)c3cc(F)ccc3sc12`, the growth was -20.5% (active) in [1]; 79.2% in experiment [2]; 91.4% in experiment [3]; 60.3% in experiment [4]; 83.3% in experiment [5]; 66.8% in [6]. The growth is 74.8% in [7]; 78.8% in experiment [8]; 88.7% in experiment [9]; 92.5% in experiment [10]; 58.6% in experiment [11]; -29.1% (active) in experiment [12]. For the same molecule, the growth was 52.6% in experiment [13], 22% in experiment [14], 4.32% (active) in [15] and 34.5% in experiment [16].
In the case of `CC1=C(C)C(=O)C(Nc2cccc(C(=O)OC(C)(C)C)c2)=C(Br)C1=O`, the growth is 15.9% in [1]; 92.4% in experiment [2]; 99.9% in experiment [3]; 88.8% in experiment [4]; 93.2% in experiment [5]; 86.7% in experiment [17]. Moreover, the growth was 77.7% in [6]; 92.8% in [7]; 94.7% in experiment [8]; -0.52% (active) in [9]; 92.9% in experiment [10]; 91.3% in [12]. Further, the growth is 27.1% in experiment [13], 62.3% in experiment [14], 100% in experiment [15] and 99.9% in [16].

These data come from PubChem BioAssay (NCI).
